# Test results: PubChem BioAssay (NCI)
# This is part of a sample that, as a whole, favours compounds with a hit. Of some 83,000 tested, about 20% had one in any assay.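 Negative percent growth values reflect cell death: -40 means 40% of the cells present at the start died, and -100 means all died.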 Unmarked numbers belong to inactive results. Activity calls are given as the source filed them.
# System: NCI-H226 lung
# Assay: NCI-60 one-dose screen, 48 h (100 = growth as untreated, 0 = no growth, -100 = all killed)
# Settings: 10 µM unless noted
# Protocol: Growth inhibition of the NCI-H226 human Non-Small Cell Lung tumor cell line is measured as a screen for anti-cancer activity. Cells are grown in 96 well plates and exposed to the test compound for 48 hours. Compounds are tested at a single concentration, which is 10^-5 M for most compounds. The reported endpoint is percent growth (GI% or GIPRCNT), where numbers from 0 - 100% represent growth inhibition, and numbers from -100% - 0 represent cell death. For example, a value of 40 represents 60% growth inhibition. A value of 0 means no net growth occurred over the course of the experiment. A value of -40 indicates 40% of cells at the beginning of the experiment died by the end of the experiment. A value of -100 means all cells are dead at the end of the experiment.
# NCI-60 Human Tumor Cell Lines Screen was performed using the standard one-dose NCI protocol, which is described in more detail at https://dtp.cancer.gov/discovery_development/nci-60/default.htm.
# Compounds with GIPRCNT values below 10 were considered active. Activity score was based on GIPRCNT using the following formula: […]
# Score is 0 for GIPRCNT values of 100 or above, 50 for GIPRCNT values of 0, and 100 for GIPRCNT values of -100.
row,Structure (SMILES),growth
1,C[C@@H]1CCCCCCCCC[C@H](O)C(=O)C[C@@H](SC[C@@H](O)C(=O)O)C(=O)O1,102%
2,O=C1Nc2ccccc2/C1=C/c1cn(CCCn2c3ccccc3c(=O)c3ccccc32)c2ccccc12,81.3%
3,CCCCC[C@H]1CC=C2C(=O)C=C[C@@H]2CC=CCCCC(=O)O[C@@H](CCCCC)CC=C2C(=O)C=C[C@@H]2CC=CCCCC(=O)O[C@@H](CCCCC)CC=C2C(=O)C=C[C@@H]2CC=CCCCC(=O)O1,6.47% [8.75 µM] (active)
4,Cc1ccc(Nc2c(C(N)=O)cnc3ccc(S(=O)(=O)Nc4cc(C)on4)cc23)cc1,95%
5,COc1cc2ncnc(Nc3ccc(Oc4ccnc(C)c4)c(C)c3)c2cc1NC(=O)CC1CCSS1 (stereo not given),25.8%
6,Cc1nn2c(-c3nc4cc(Cl)c(Cl)cc4[nH]3)c(-c3ccc(F)cc3)nc2s1,4.31% (active)
7,COc1ccc(-c2n/c(=C\c3c(O)[nH]c4ccc(OC)cc34)cc3c2=Nc2ccccc2-3)cc1,89.2%
8,Clc1ccc2c(NCCNc3nc(-c4ccccc4)cc(-c4ccccc4)n3)ccnc2c1,-56.2% (active)
9,C=C(C)[C@@H]1CC[C@]2(C(=O)O)CC[C@]3(C)[C@H](CC[C@@H]4[C@@]5(C)C/C(=C/c6cccc(I)c6)C(=O)C(C)(C)[C@@H]5CC[C@]43C)[C@@H]12,31.5%
10,Cc1cc2nc3c4cc(O)ccc4n(CCN(C)C)c3nc2cc1C,-24.6% (active)
11,CC(C)=CCC/C(C)=C/CC/C(C)=C/CSC[C@H](NC(=O)CCCCCN1CCN(C)CC1)C(=O)NC1CCCCCC1,82.1%
12,CN(C)c1ccc(-c2ccc(-c3ccc(C(=N)N)c(F)c3)s2)cc1,-60.1% (active)
13,O=[N+]([O-])c1cccc(/C=N\Nc2ccccc2)c1,70.1%
14,Cn1cccc1/C=C1/SC(=S)N(CCc2ccc(O)cc2)C1=O,87.8%
15,CN(C)c1ccc(N)c2ccccc12,47%
16,CNC(=O)c1cc(Oc2ccc3nc(NC(=O)Nc4ccc(Cl)cc4)sc3c2)ccn1,67.9%
17,CCOC(=O)N1CCN(CCCCOc2ccc(C(C)(C)CC)cc2)CC1,88.5%
18,COC(=O)[C@]12CC[C@@H](C)[C@H](C)[C@@H]1C1=CC[C@@H]3[C@@]4(C)C[C@@H](OC(C)=O)[C@H](O)[C@@](C)(COC(C)=O)[C@@H]4[C@H](O)C[C@@]3(C)[C@]1(C)CC2,-57.8% (active)
19,O=C(N/N=C\c1ccccc1O)C1CC1,104%
20,O=C(Nc1ccc(/C=C2\SC(=O)N(Cc3ccc(OC(F)(F)F)cc3)C2=O)cc1)c1ccc(Cl)c([N+](=O)[O-])c1,83.4%

row,Structure (SMILES),growth
1,CC(=O)c1c(C)[nH]c(-c2nc3ccc(N4CCN(C)CC4)cc3[nH]2)c1-c1ccc2c(c1)OCCO2,47.9%
2,Brc1ccc2[nH]cc(-c3nc(-c4c[nH]c5ncccc45)cs3)c2c1,62.4%
3,COc1ccc(/C=C/C(=O)NCCO)cc1,97.9%
4,CC(=O)O[C@H]1CC[C@]2(C)[C@H]3CC=C4[C@@H]5[C@H](C)[C@@H](C)CC[C@]5(C(=O)NCCNCCNCCN)CC[C@@]4(C)[C@]3(C)CC[C@H]2C1(C)C,90.5%
5,COc1ccc(NC(=S)N/N=C/c2ccccc2SSCCC(=O)OC[C@H]2O[C@H](O)[C@H](O)[C@@H](O)[C@@H]2O)cc1,88.2%
6,O=C1c2ccccc2C(=Cc2ccccc2)c2ccccc21,38.7%
7,Cc1ccc2c(c1)c1nc3cc(C)c(C)cc3nc1n2CCN(C)C,7.71% (active)
8,Nc1nc2c(c(=O)[nH]1)C(c1ccc3c(c1)OCO3)C=C(C(=O)O)N2 (stereo not given),115%
9,Cc1cc2nc3c4cc(N)ccc4n(CCN(C)C)c3nc2cc1C,1.78% (active)
10,COc1ccccc1CNc1nc(N)nc2[nH]c3ccc(O)cc3c12,92.6%
11,N#Cc1cnc2cc(OC[C@@H](O)CO)c(NC(=O)CC3CSSC3)cc2c1Nc1ccc(OCc2cccc(F)c2)c(Cl)c1,-65.3% (active)
12,Cc1ccc(S(=O)(=O)Nc2ccc(-c3cc(-c4cccc(F)c4)c(C#N)c(=O)[nH]3)cc2)cc1,79.6%
13,CC[C@H](CC[C@@H](C)[C@H]1CC[C@H]2[C@@H]3/C(=C/c4cccnc4)C(=O)C4=CC(=O)CC[C@]4(C)[C@H]3CC[C@]12C)C(C)C,87.5%
14,CCN(CC)C(=O)CCCCCn1c2ccccc2c2c3c(c4c5ccccc5[nH]c4c21)C(=O)N(O)C3=O,69.9%
15,CN(C)c1cccc2[nH]c(-c3[nH]ncc3Nc3ccnc(N)n3)nc12,-26.6% (active)
16,CCCCC[C@H]1C/C=C2/C(=O)C=C[C@@H]2C/C=C\CCCC(=O)O[C@@H](CCCCC)C/C=C2/C(=O)C=C[C@@H]2C/C=C\CCCC(=O)O1,-61.2% (active)
17,NCCn1cc(-c2nc(-c3c[nH]c4ncccc34)cs2)c2cc(Br)ccc21,80.3%
18,Cc1cc(Cl)nc(N(CCNc2ccnc3cc(Cl)ccc23)Cc2ccco2)n1,70.3%
19,O=S(=O)(NCCNc1cc(-c2cn(-c3ccccc3)nc2-c2cccc(O)c2)ccn1)c1ccc(Br)cc1,45%
20,Cc1cc2nc3c4cc([N+](=O)[O-])cc([N+](=O)[O-])c4n(CCN(C)C)c3nc2cc1C,84.1%
